High-throughput results from PubChem BioAssay.
Rows were chosen to be rich in hits. Some 19% of all compounds tested hit in one or more screens of this group.
IL1B secr inh: inhibitors of inflammasome signaling (IL-1 beta secretion). THP-1 LPS/ATP IL-1B secretion, AlphaLISA, 16 h; active compounds read low. activity change, % at 57.5 µM. 360,000 compounds, 4.7% hits; in the data active = activity change below about -50%; inconclusive = mostly about -30% to -49%; also: % is scaled to controls: 0 for no effect and ±100 for the full control effect
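THP-1 cells pretreated 1 hr with compounds (up to 57.5 uM final), then stimulated with LPS (250 ng/mL final) plus ATP (1.25 mM final); secreted IL-1B measured by AlphaLISA after 16 hr, decreased signal indicating inhibition.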
TGFb SMAD3 inh: inhibitors of TGF-b signaling. AID 588855. HepG2 CAGA-GFP TGF-b/SMAD3 reporter, GFP fluorescence, 18 h; TGF-beta stimulated, 500 pg/mL final. Potency, µM (doses to about 46.1 µM), for the others: at the highest dose activity, negative = inhibition, most hits filed as inhibitors. 410,000 compounds, 1.2% hits; also: potency is read from the fitted curve at half-maximal effect; % is scaled to controls: 0 for no effect and ±100 for the full control effect; nearly all actives have a fitted effect of over 65% in size
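TGF-beta reporter screen: HEPG2 CAGA-GFP, 1% FBS, 500 pg/mL TGF-beta final, 18 h; per-cell GFP summed per well; curves fitted and categorized by class.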
DT40 TDP1 CPT: DT40-hTDP1 cell growth loss with CPT; chicken DT40 Tdp1-/-;hTDP1 cells + 20 nM CPT, ATP luminescence, 48 h; Potency, µM (highest dose often 46.2 µM), for the others: top-dose activity change, negative = growth inhibition, most hits filed as inhibitors; 420,000 compounds, 12% hits; AID 686979; also: potency is read from the fitted curve at half-maximal effect; % is scaled to controls: 0 for no effect and ±100 for the full control effect; nearly all actives have a fitted effect of over 55% in size
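Cell growth measured by CellTiter-Glo luminescence after a minimum 48 h, 37 C compound exposure with 20 nM CPT in Tdp1-knockout DT40 cells stably expressing hTDP1, seeded 400/well; qHTS titration format.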
HepG2 tox: kills HepG2 cells in TGF-b inhibitor counter-screen; HepG2 CAGA-GFP viability, ATP luminescence, 18 h; Potency, µM (top dose mostly 46.1 µM), without a hit: top-dose activity change, negative = cytotoxicity, most hits filed as cytotoxic; AID 588856; 410,000 compounds, 0.76% hits; also: potency is read from the fitted curve at half-maximal effect
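HepG2 CAGA-GFP cells (1000/well, DMEM with 1% FBS) received compound, then TGF-beta at 500 pg/mL final, and were incubated 18 hours at 37 degrees C. Viability was read by CellTiter-Glo luminescence. Media-only wells were set as complete cell-killing and DMSO as no toxicity.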
DT40 TDP1 no CPT: qHTS for Inhibitors of human tyrosyl-DNA phosphodiesterase 1 (TDP1): qHTS in cells in absence of CPT; 420,000 compounds, 15% hits; Potency, µM (titrated, usually from 46.2 µM), inactives show at the top dose activity change, negative = growth inhibition, usual class: inhibitors; AID 686978, 2013; DT40 Tdp1-/- hTDP1 cells, no CPT, ATP luminescence, 48 h; also: potency is read from the fitted curve at half-maximal effect; % is scaled to controls: 0 for no effect and ±100 for the full control effect; nearly all actives have a fitted effect of over 55% in size
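Readout: luminescence from CellTiter-Glo after 30 min in the dark at RT. Cells: DT40 Tdp1-/- with stable hTDP1, 400/well. Exposure: compounds alone, ≥48 hr, 37 °C.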
ASM inhibitor: inhibitors of human secretory acid sphingomyelinase; 340,000 compounds, 0.006% hits; P17405; Potency, µM (doses to about 57.5 µM), for inactives: at the highest dose activity change, negative = inhibition, hits mostly inhibitors; placental ASM, HMU-PC fluorogenic substrate, 60 min; AID 504937; also: potency is read from the fitted curve at half-maximal effect
Target sequence (P17405 47-631 limits assumed): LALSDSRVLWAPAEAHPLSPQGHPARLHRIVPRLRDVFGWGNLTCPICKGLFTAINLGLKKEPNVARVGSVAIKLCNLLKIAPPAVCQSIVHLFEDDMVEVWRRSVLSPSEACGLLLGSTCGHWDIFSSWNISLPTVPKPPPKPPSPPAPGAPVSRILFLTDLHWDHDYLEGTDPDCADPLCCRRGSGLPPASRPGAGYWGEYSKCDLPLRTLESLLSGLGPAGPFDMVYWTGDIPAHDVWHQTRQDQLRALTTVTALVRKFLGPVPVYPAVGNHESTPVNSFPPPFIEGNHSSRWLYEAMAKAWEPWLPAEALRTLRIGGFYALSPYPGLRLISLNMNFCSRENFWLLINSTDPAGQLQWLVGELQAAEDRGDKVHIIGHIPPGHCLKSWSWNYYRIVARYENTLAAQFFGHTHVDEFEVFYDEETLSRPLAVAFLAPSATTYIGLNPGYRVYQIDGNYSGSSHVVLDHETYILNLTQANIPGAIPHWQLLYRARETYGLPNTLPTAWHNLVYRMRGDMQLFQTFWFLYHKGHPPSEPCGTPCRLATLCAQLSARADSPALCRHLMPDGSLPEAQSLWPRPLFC
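qHTS format. ASM enzyme prepared from human placenta hydrolyses the fluorogenic substrate HMU-PC0 (9 uM final) over 60 min at 37 °C after a 10 min compound preincubation.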
An asterisk follows results filed as active; ? = inconclusive; . = no result given; [ ] = remark or other dose. Unless noted, calls follow the shape of the dose curve; as a rule, active = well fitted curve in the direction sought with a large enough effect; inconclusive = small, poorly fitted or top-dose-only effect, or another doubt; inactive = no such curve, though single readings can be large; an effect the other way counts as inactive or inconclusive.

SMILES | IL1B secr inh | TGFb SMAD3 inh | DT40 TDP1 CPT | HepG2 tox | DT40 TDP1 no CPT | ASM inhibitor
Cc1oc2ncn(CC(C)C)c(=O)c2c1C(=O)NCCCN1CCCCC1 | . | 17% | -1% | 2% | -1% | .
CC[C@@]1(C(=O)OC)N[C@H](CN(C)C(=O)c2ccccc2)[C@@H]2C(=O)N(Cc3ccccc3)C(=O)[C@@H]21 | -5 | ? | -8% | 9% | -12% | 7%
CCc1nnc2c(N3CCN(c4cccc(C)c4)C(C)C3)nc3ccccc3n12 (stereo not given) | . | -14% | 21µM* | -21% | ? | .
COc1cc(C(=O)NC2CC(C)(C)Cc3c2cnn3-c2ccccc2)cc(OC)c1OC (stereo not given) | -13 | -5% | -28% | 9% | ? | -4%
O=C(OCC1CCNCC1)c1ccc(F)cc1 | 6 | 16% | 0% | -2% | 2% | 2%
NS(=O)(=O)c1ccc(CCNC(=O)CNCCc2ccc(C(F)(F)F)cc2)cc1 | 21 | -23% | ? | -19% | ? | -7%
COc1ccc(OCCC(=O)OCC(=O)NCc2ccco2)cc1 | 6 | 0% | 21µM* | 18% | ? | -7%
CCc1c(C)nc2ncnn2c1NCc1cccs1 | -6 | 2% | ? | -5% | 26µM* | -1%
COc1cccc(C2=Cc3ccc(F)cc3C(CC(C)=O)N2c2ccc(-c3cc(OC)c(OC)c(OC)c3)cc2)c1 (stereo not given) | -3 | . | -3% | . | -14% | .
COCCn1c(=O)[nH]c2cc(C(=O)N3CCN(c4cc(C)ccc4C)CC3)ccc2c1=O | 4 | 4% | ? | 8% | ? | 1%
Cc1cccc(C)c1NC(=O)c1nc(SC(C)C)ncc1Cl | . | -19% | 18µM* | -11% | ? | .
CCc1ccc(-c2nc(SCC(=O)NCCOC)c(-c3ccc(C)cc3)[nH]2)cc1 | . | -30% | -25% | -13% | ? | .
Cc1cccc(NC(=O)c2cccc(NC(=O)c3ccccc3)c2)n1 | -4 | -3% | 4.1µM* | -1% | ? | 2%
COc1ccccc1-c1csc(Nc2ccc(Oc3ccccc3)cc2)n1 | 7 | ? | 18µM* | -5% | ? | .
Cc1cc(OC(=O)c2cccc(C(F)(F)F)c2)c([N+](=O)[O-])c(=O)[nH]1 | -4 | -4% | 0% | 17% | 0% | 3%
CCCCC(=O)N1CCN(c2nc3c(C)c(C)ccc3s2)CC1 | . | -25% | ? | -26% | 18µM* | .
Cc1ccc(C)c(OCCC(=O)OCC(=O)c2c(N)n(C)c(=O)n(C)c2=O)c1 | 20 | -1% | -2% | -2% | -27% | -1%
Cc1ccc(NC(=O)N(Cc2ccco2)C(C)c2ccco2)cc1C (stereo not given) | -1 | 0% | ? | -4% | 23µM* | -3%
CCOC(=O)/C(N=Nc1sc(C(=O)OC)c(C)c1C(=O)OCC)=C(\O)CCl | 12 | -8% | ? | 9% | 15µM* | -2%
COCCN(C)C(=O)c1cnn(-c2nccc(-c3cc(OC)ccc3OC)n2)c1C | . | . | 0%[9.04 µM] | . | -17% | .
CCOc1ccc(S(=O)(=O)N2CCN(C(=O)c3cc4c(s3)CCCC4)CC2)cc1 | -3 | -18% | 16µM* | 4% | ? | -5%
COc1ccc(N2CCN(C(=O)CCNC(=O)c3ccc(C(C)(C)C)cc3)CC2)cc1 | 13 | -19% | 18µM* | -20% | ? | -2%
